From PubChem BioAssay
ELG1 DNA repair: blocks ELG1-dependent DNA repair in HEK293T cells; 2.3% of 330,000 active; Potency, µM (titrated, usually from 46.1 µM), for inactives: top-dose activity change, negative = inhibition, usual class: inhibitors; HEK293T ELG1-luciferase reporter, luminescence, 16 h; DNA damage induced by 5-fluorouridine; further: on the % scale 0 is the no-effect control and ±100 the full control effect; nearly all actives have a fitted effect of over 55% in size
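Reporter activity after DNA damage by 5-fluorouridine is monitored. Compound-treated cells incubate 16 hr at 37 °C, then ONE-Glo is added for 30 min before luminescence reading.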
A549 viability: A549 cytotoxicity, counter-screen for Nrf2 inhibitors | 0.16% of 390,000 active | A549 ARE-Fluc cells, CellTiter-Fluor viability, 18-24 h | Potency, µM (doses to about 46 µM), without a hit: at the highest dose activity change, negative = cytotoxicity, most hits filed as inhibitors; further: on the % scale 0 is the no-effect control and ±100 the full control effect
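A549 ARE_Fluc cells in 5% FBS OPTI-MEM were exposed to compounds in concentration-response for 18-24 h at 37 deg C. Viability was read by CellTiter-Fluor fluorescence (Ex 405/Em 525) after 30 min, before the luciferase read.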
Nrf2 ARE act: activators of Nrf2 (ARE) signaling; AREc32 ARE-luciferase reporter (MCF7-derived line), luminescence, 24 h; 0.31% of 410,000 active; AID 624171; Potency, µM (series often up to 46.1 µM), inactives show top-dose activation, actives largely listed as activators; further: % of control where 0% means no effect; nearly all actives have a fitted effect of over 65% in size
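For detection, Steady-Glo was added and plates sat 30 min at RT; before that, AREc32_Fluc cells grown overnight in OPTI-MEM/5% FBS had been treated with 23 nL compound for 24 hr at 37 deg C.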
Nrf2 block: Nrf2 pathway inhibition; A549 ARE-Fluc reporter, luciferase luminescence, 18-24 h; Potency, µM (titrated, usually from 46 µM), for the others: at the highest dose activity change, negative = inhibition, actives largely listed as inhibitors; 2.1% of 360,000 active; AID 504444; further: on the % scale 0 is the no-effect control and ±100 the full control effect; nearly all actives have a fitted effect of over 60% in size
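Nrf2 function is reported as luminescence of an ARE-controlled luciferase in A549 cells. Compounds were tested at several concentrations, and a CellTiter-Fluor read on the same wells flagged cytotoxicity.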
Starred values were filed as active, the others as inactive; u = inconclusive; x = no result shown; [ ] = remark or other dose. Compounds with a hit are over-represented: about 3.7% of the library has one in this group of screens. The call rests on the fitted dose curve; in most records, active means well fitted curve in the direction sought with a large enough effect; inconclusive means small, poorly fitted or top-dose-only effect, or another doubt; inactive means no such curve, though single readings can be large; an effect the other way counts as inactive or inconclusive. Potency means the concentration at half of the fitted maximal effect.

SMILES | ELG1 DNA repair | A549 viability | Nrf2 ARE act | Nrf2 block
COc1cc(C)ccc1OCCSc1nc2ccc(NC(=O)c3ccccc3F)cc2s1 | x | -5% | 1% | 20%
CN1CCN(CC(=O)Nc2sc3c(c2C(=O)Nc2ccccc2)CCCC3)CC1 | 15% | -12% | 0% | 12%
CC(C)Cn1nc(C(=O)Nc2cccc(S(=O)(=O)N3CCCC3)c2)c2ccccc2c1=O | 21µM* | -7% | -1% | u
CC(C)CN(CC(C)C)C(=S)Nc1ccc(Cl)cc1 | -1% | -22% | 6% | 26µM*
CCc1cc(C(=O)N2CCCC(N3CCN(c4cccc(C(F)(F)F)c4)CC3)C2)n(C)n1 (stereo not drawn) | -21% | -17% | 0% | 8.2µM*
Brc1ccc2ncnc(NCc3ccccc3)c2c1 | 4.1µM* | 0% | 0% | x
Cc1cccc(C(=O)NC(=S)Nc2ccc(N3CCOCC3)cc2)c1 | -5% | 1% | -1% | -9%
O=C1C(=C(c2ccccc2)c2ccccc2)Nc2ccccc21 | u | u | 13µM* | u
O=C(NCCC1CCCCN1S(=O)(=O)c1ccc(Cl)cc1)C(=O)NCc1ccncc1 (stereo not drawn) | -17% | 2% | 0% | 21µM*
Cc1ccc(C(=O)N2CC(=O)Nc3ccc(C)cc3C2c2ccccc2)cc1 (stereo not drawn) | 0% | 0% | 1% | u
Cc1csc(NC(=O)C2=NN(c3ccccc3)C(=O)CC2)n1 | 9% | -4% | 0% | 4%
C/C(CC(=O)Nc1ccc(Cl)c(C(F)(F)F)c1)=N\NC(=O)c1ccccc1O | -11% | u | 9% | 23µM*
CCN1CCN(c2ccc(Cl)cc2NC(=O)c2ccc(-n3nc(C)cc3C)cc2)CC1 | 15µM* | u | 1% | u
COc1ccc(-n2nc(C(=O)NCCc3cccc(C)c3)c3c4ccccc4n(C)c3c2=O)cc1Cl | x | 5% | 4% | 7%
CCOC(=O)c1c(C)oc2cc(Br)c(OC(=O)N3CCOCC3)cc12 | 23µM* | -1% | 6% | -5%
O=C(NCc1ccccc1)c1ccc(CS(=O)Cc2cccc(Cl)c2)o1 (stereo not drawn) | x | x | -1% | x
COc1ccc(CN2CCC3CC2c2cc(Cl)ccc23)cc1 (stereo not drawn) | x | 3% | 0% | 13%
O=C(O)C1CN(C(=O)c2cccc(Br)c2)C1 | 7% | -10% | 0%[9.22 µM] | 3%
CC(=O)c1cccc(NC(=O)C(Cc2ccccc2)NS(=O)(=O)c2ccc(Br)s2)c1 (stereo not drawn) | x | 0% | -1% | 11%
CCC(=O)Nc1cccc(-c2cnc3ccccc3n2)c1 | u | 11% | 2% | 30%
CCC(O)CNC(=O)NC(=C(Cl)Cl)c1ccc(C)c(F)c1 (stereo not drawn) | u | -14% | u | 18µM*
COc1cc(C(C)=O)ccc1OCC(=O)NCc1ccccc1CN1CCCC1 | x | x | -1% | x
Nc1nonc1C(=O)NCCNc1ccc([N+](=O)[O-])cn1 | 20% | 2% | 1% | 13%
COc1cccc(NC(=O)CN(C)C(=O)c2ccc3c(c2)S(=O)(=O)N=C2CCCCCN23)c1 | 13% | -2% | 0% | -4%
COC(=O)c1ccc2c(c1)N(C)S(=O)(=O)c1cnc(SCC(=O)C(C)(C)C)nc1-2 | 16µM* | 0% | 1% | 0%
SMILES | ELG1 DNA repair | A549 viability | Nrf2 ARE act | Nrf2 block
COc1ccc(-c2nnc3n(CCc4ccccc4)c(=O)c4ccccc4n23)cc1OC | 6.5µM* | 17% | 2% | 3%
CCCCn1nnnc1C(c1ccc(OC)cc1)N1CCN(C/C=C/c2ccccc2)CC1 (stereo not drawn) | x | x | 4% | x
COc1ccc(-c2ccc(SCC(=O)N3c4ccccc4CC3C)nn2)cc1OC (stereo not drawn) | 16µM* | -12% | 1% | -23%
COc1ccc(CCNC(=O)CSc2ncc(C(=O)Nc3ccccc3)c(=O)n2C)cc1 | 4% | 13% | 3% | u
Cc1ccc(Cl)cc1N1CCN(Cc2nnc(-c3ccc4c(c3)OCO4)o2)CC1 | x | -11% | 0% | 21µM*
O=C(NCc1cccnc1)C1CCN(c2ccc(S(=O)(=O)N3CCOCC3)cc2Cl)CC1 | 16µM* | -6% | -1%[9.22 µM] | u
CC(C)C(=O)c1cc2c(cc1NC(=O)Nc1cccc3ccccc13)OCCO2 | 23µM* | x | x | x
COc1cc(CNc2ccc(CNc3ncn[nH]3)cc2)ccc1OCC(=O)NC(C)(C)C | u | -1% | 1% | 16µM*
C=CCNC(=S)NNC(=O)c1ccc(OCCC)cc1 | -5% | -7% | 0% | -3%
Cc1noc(C)c1S(=O)(=O)N1CCC(C(=O)N2CCN(c3cccc(C(F)(F)F)c3)CC2)CC1 | x | -15% | 0% | 18µM*
CC(=O)Oc1ccc(C(=O)Nc2cccc(-c3nnc(-c4ccco4)o3)c2)cc1 | u | u | 4% | 16µM*
CC(C)c1csc(CN2CCCC(CNC(=O)c3cccc4ccccc34)C2)n1 (stereo not drawn) | u | -10% | 1% | 16µM*
O=C(c1ccccc1F)N1CCN(c2cccc(C(F)(F)F)c2)CC1 | 2% | u | -1% | 18µM*
COC(=O)[C@@H]1[C@H](CCc2ccccc2)NC(=O)N(Cc2ccccc2)[C@@H]1C | x | -4% | 0% | -26%
CC(C)(C)Cc1c(-c2ccco2)nc2ccc(Cl)cn12 | x | x | 24% | x
Cc1cc(SCC(=O)N/N=C/c2ccc(O)cc2O)c(C)cc1Br | u | -12% | 1% | 15µM*
COC(=O)c1[nH]c2ccc(C)cc2c1NC(=O)CN1CCN(Cc2ccccc2)CC1 | 8.2µM* | -9% | 5% | -8%
Cc1cc(C)nc(N/N=C2/CCCC/C2=C\c2ccccc2)n1 | 2.3µM* | -15% | 7% | -3%
c1ccc2c(c1)CCN(c1ncnc3nc[nH]c13)C2 | 3% | 9% | 0% | 0%
CC(=O)N1CCN(c2ccc(NC(=O)c3ccco3)cc2Cl)CC1 | u | 17% | 5% | 9%
COc1ccc(S(=O)(=O)N2CCSC2c2ccc(OC)c(OC)c2)cc1 (stereo not drawn) | 23µM* | 4% | 0% | u
COc1c(C)cc(Br)cc1C(=O)Nc1cccc(NC(=O)c2ccco2)c1 | u | -8% | -1% | u
Cc1ccc(Cn2cc(CCC(=O)NCC(C)c3ccccc3)c3ccccc32)cc1 (stereo not drawn) | x | u | 2% | 18µM*
CCOC(=O)c1[nH]c2ccc(F)cc2c1NC(=O)c1ccccc1C(=O)O | u | -1% | 9% | 24%
COc1ccc2nc(N(CCN(C)C)C(=O)/C=C/c3cccs3)sc2c1 | -27% | -4% | 10µM* | -25%
Cc1nc2scc(C)n2c(=O)c1S(=O)(=O)N1CCN(c2ccccc2F)CC1 | 1% | 0% | 2% | 4%
